The results in this text go back to PubChem BioAssay (Tox21).

Each structure is given as a SMILES string. A number with no mark means an inactive call. Records with an inconclusive call do not appear. Activity calls are given as the source filed them. Unless noted, calls follow the shape of the dose curve; as a rule, active = well fitted curve in the direction sought with a large enough effect in the repeat runs; inconclusive = weak or mixed curves; inactive = no such curve, though single readings can be large; an effect the other way counts as inactive or inconclusive.

Experiment [1] deals with Luciferin 4-monooxygenase (Photinus pyralis) (UniProt P08659). The experiment can be described thus: qHTS assay to identify small molecule inhibitors of firefly luciferase (AID 1224835). Also: nearly all actives have a fitted effect of over 25% in size. Also: potency is read from the fitted curve at half-maximal effect. A digest of the protocol:
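Biochemical qHTS: compounds run as interplate titrations against purified firefly enzyme, with D-luciferin and ATP each at its KM concentration. Light output recorded by CCD imaging.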
For orientation: In qHTS, concentration-response curves come from the screen itself.

A short description of experiment [2]: qHTS assay to identify small molecule agonists of the constitutive androstane receptor (CAR) signaling pathway - cell viability counter screen (AID 1224836). Also: nearly all actives have a fitted effect of over 45% in size. Summed up: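 23 h treatment, 37 C, 5% CO2. Cell line: HepG2 stably expressing hCAR with a CYP2B6-2.2kb construct. Co-treatment: PK11195, 0.75 uM final. Read-out: CellTiter-Fluor fluorescence intensity.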

Experiment [3] in a line: qHTS assay to identify small molecule antagonists of the constitutive androstane receptor (CAR) signaling pathway - cell viability counter screen (AID 1224837). Also: nearly all actives have a fitted effect of over 45% in size. Summed up:
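Using CellTiter-Fluor, viability is scored in HepG2 cells stably carrying hCAR and a 2.2kb CYP2B6 reporter after 23 hr compound exposure across 15 concentrations, with CITCO present at 50 nM.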

Experiment [4] has as its target Nuclear receptor subfamily 1 group I member 3 (Homo sapiens) (UniProt Q14994). The experiment can be described thus: qHTS assay to identify small molecule agonists of the constitutive androstane receptor (CAR) signaling pathway (AID 1224839).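 Also: HepG2 cells stably carrying human CAR and a CYP2B6 luciferase reporter; nearly all actives have a fitted effect of over 15% in size.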 Summed up:
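Compounds tested at 15 concentrations on HepG2 cells stably harbouring hCAR and CYP2B6-2.2kb reporter constructs, co-treated with PK11195 (0.75 uM final), 24 h at 37 C; luminescent reporter signal quantified.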

A short description of experiment [5]: qHTS assay to identify small molecule antagonists of the estrogen related receptor signaling pathway with the pleiotropic PPARgamma coactivator (PGC) from Tox21 10K library - cell viability counter screen (AID 1224840; active = well fitted cell-killing curve with a large enough effect in the repeat runs, not every such curve was filed as active; also: nearly all actives have a fitted effect of over 40% in size). Summed up:
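Here the PGC/ERR cells serve as a cytotoxicity control: they are exposed to compounds for 17.5 hours at 37 C, and live-cell signal is quantified using CellTiter-Fluor fluorescence.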

The target of experiment [6] is Thyrotropin receptor (Homo sapiens) (UniProt P16473). The experiment is described as follows: qHTS assay to identify small molecule agonists of the thyroid stimulating hormone receptor (TSHR) signaling pathway (AID 1224843; calls by dose curve; also: nearly all actives have a fitted effect of over 45% in size). Summed up:
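TSHR-HEK293 cells in agonist mode, 30 min room-temperature step, then cAMP measured by competitive HTRF (cAMP-d2 with anti-cAMP cryptate) after 1 h at room temperature. Tested at 15 concentrations in triplicate.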

Experiment [7] in a line: qHTS assay to identify small molecule agonists of the hypoxia (HIF-1) signaling pathway - cell viability counter screen (AID 1224844; calls by dose curve; also: nearly all actives have a fitted effect of over 50% in size). Summed up: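 Multiplexed with the HRE beta-lactamase assay, this viability read used CellTiter-Glo luminescence (30 min, RT) on HRE-bla ME-180 cells treated 17 hrs with compounds in 0.5% dialyzed FBS medium.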
The nature of experiment [8]: qHTS assay to identify small molecule agonists of the hypoxia (HIF-1) signaling pathway (AID 1224846; active = well fitted activation curve with a large enough effect in the signal ratio in the repeat runs, not every such curve was filed as active; the % refers to the signal ratio). A digest of the protocol:
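Hypoxia-pathway activation was scored as increased beta-lactamase from an HRE-controlled reporter in ME-180 cells; plated at 2,000 cells per well with 0.5% dialyzed FBS, they were exposed 17 hrs to compounds and then given CCF4-AM.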

Experiment [9] can be described thus: qHTS assay to identify small molecule agonists of H2AX - cell viability counter screen (AID 1224847; calls by dose curve; also: top concentration of the series differs between compounds; nearly all actives have a fitted effect of over 30% in size). A digest of the protocol: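 Compounds tested at 15 concentrations were incubated 3 hr at 37C with wild-type CHO-K1 cells; cellular ATP-based luminescence (CellTiter-Glo) indicated viability.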
Experiment [10] in a line: qHTS RealTime-Glo MT Cell Viability Assay in HepG2 cells - 24 hour (AID 1224867). Also: nearly all actives have a fitted effect of over 50% in size. A digest of the protocol: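 Cells + NanoLuc/prosubstrate dispensed (600 cells/well) → 5 h at 37 C/5% CO2 → compounds in DMSO transferred → 40 h incubation at 37 C, luminescence read at 0, 8, 16, 24, 32, 40 h.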
The nature of experiment [11]: qHTS RealTime-Glo MT Cell Viability Assay in HEK293 cells - 32 hour (AID 1224868). Also: top concentration of the series differs between compounds; nearly all actives have a fitted effect of over 50% in size. Summed up:
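Tox21 10K qHTS, HEK293, 600 cells/well, RealTime-Glo reagent co-dispensed with cells; 5 h preincubation, compound by pintool, 37 C, luminescence at 0–40 h.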

Experiment [12] is described as follows: A CellTox Green Cytotoxicity Assay to monitor cytotoxicity in HEK293 cells - 0 hour (AID 1224869). Also: nearly all actives have a fitted effect of over 50% in size. A digest of the protocol: (§1)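 Seeding of HEK293 cells together with cytotoxicity dye preceded a 5 h incubation at 37 C/5% CO2. Test compounds in DMSO were then added and fluorescence monitored across 40 h.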
Experiment [13] is described as follows: A CellTox Green Cytotoxicity Assay to monitor cytotoxicity in HEK293 cells - 40 hour (AID 1224871). Also: nearly all actives have a fitted effect of over 45% in size. A digest of the protocol:
as §1

Experiment [14] is described as follows: qHTS assay to identify small molecule agonists of H2AX (AID 1224845; active = well fitted activation curve with a large enough effect in the signal ratio in the repeat runs, not every such curve was filed as active; the % refers to the signal ratio). A digest of the protocol: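 Wild-type CHO-K1 cells, plated overnight, exposed 3hr at 37C to 15 concentrations (0.76% DMSO final). Lysed, then HTRF anti-pH2AX (S139) cryptate and anti-H2AX-d2 antibodies, 24 hr room temperature; 665/620 nm emission read.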
Experiment [15] can be described thus: qHTS RealTime-Glo MT Cell Viability Assay in HepG2 cells - 40 hour (AID 1224870). Also: nearly all actives have a fitted effect of over 50% in size. A digest of the protocol: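 HepG2 cells (600/well) mixed with RealTime-Glo MT reagent, settled 5 h at 37 C/5% CO2 before compound addition. Nonlytic NanoLuc luminescence from viable-cell prosubstrate reduction read repeatedly during 40 h treatment at 37 C.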
Experiment [16] is described as follows: qHTS assay to identify small molecule antagonists of the estrogen related receptor signaling pathway with the pleiotropic PPARgamma coactivator (PGC) from Tox21 10K library (AID 1224841; call rule not given here). Summed up: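 Each well held 2,000 PGC/ERR cells, pre-incubated six hours (37 C, 5% CO2). Test substances in DMSO were added by pin tool and left for 18 h at 37 C before luciferase detection by One-Glo.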

The nature of experiment [17]: qHTS assay to identify small molecule agonists of the estrogen related receptor signaling pathway with the pleiotropic PPARgamma coactivator (PGC) from Tox21 10K library (AID 1224842). Also: nearly all actives have a fitted effect of over 15% in size. Also: potency is read from the fitted curve at half-maximal effect. Summed up:
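PGC/ERR reporter cell line, 2,000 cells per well, incubated 6 h at 37 C before 23 nL compound in DMSO was added. After 18 h at 37 C, One-Glo luminescence read following 30 min at room temperature.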

The nature of experiment [18]: qHTS assay to identify small molecule antagonists of the estrogen related receptor (ERR) signaling pathway from Tox21 library (AID 1224848). Also: nearly all actives have a fitted effect of over 50% in size. Summed up: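 ERR reporter cell line (from NTP) seeded 2,000 cells/well, rested 6 h at 37 C/5% CO2, then pin-dosed with compounds in DMSO. After 18 h at 37 C, ONE-Glo added; luminescence read after 30 min at room temperature.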

A short description of experiment [19]: qHTS assay to identify small molecule agonists of the estrogen related receptor (ERR) signaling pathway from Tox21 library (AID 1224849; calls by dose curve; also: nearly all actives have a fitted effect of over 15% in size). The following applies: ERR reporter cell line, ONE-Glo luciferase, 18 h; at 92.4 µM (top of the series) unless noted. A digest of the protocol:
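Six hours post-seeding at 37 C/5% CO2, ERR cells receive DMSO-solubilised compounds; after 18 h at 37 C, ONE-Glo reagent is applied and luminescence recorded.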
% is scaled to controls: 0 for no effect and ±100 for the full control effect.

Chain of Luciferin 4-monooxygenase (Photinus pyralis) (P08659 whole entry, looked up): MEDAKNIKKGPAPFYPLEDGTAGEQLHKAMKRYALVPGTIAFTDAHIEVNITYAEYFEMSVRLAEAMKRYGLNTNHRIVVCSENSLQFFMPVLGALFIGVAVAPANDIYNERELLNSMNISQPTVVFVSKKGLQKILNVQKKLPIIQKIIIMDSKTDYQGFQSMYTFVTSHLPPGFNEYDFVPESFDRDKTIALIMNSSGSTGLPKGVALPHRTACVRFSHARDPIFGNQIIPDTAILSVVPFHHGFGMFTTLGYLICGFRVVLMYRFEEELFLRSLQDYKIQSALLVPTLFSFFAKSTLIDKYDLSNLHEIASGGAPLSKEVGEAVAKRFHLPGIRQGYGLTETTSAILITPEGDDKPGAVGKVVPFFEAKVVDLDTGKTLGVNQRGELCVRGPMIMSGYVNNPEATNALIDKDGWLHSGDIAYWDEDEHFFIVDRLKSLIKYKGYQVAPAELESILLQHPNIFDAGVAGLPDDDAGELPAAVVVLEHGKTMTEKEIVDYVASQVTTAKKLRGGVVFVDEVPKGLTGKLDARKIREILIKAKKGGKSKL
Chain of Thyrotropin receptor (Homo sapiens) (P16473 whole entry, looked up): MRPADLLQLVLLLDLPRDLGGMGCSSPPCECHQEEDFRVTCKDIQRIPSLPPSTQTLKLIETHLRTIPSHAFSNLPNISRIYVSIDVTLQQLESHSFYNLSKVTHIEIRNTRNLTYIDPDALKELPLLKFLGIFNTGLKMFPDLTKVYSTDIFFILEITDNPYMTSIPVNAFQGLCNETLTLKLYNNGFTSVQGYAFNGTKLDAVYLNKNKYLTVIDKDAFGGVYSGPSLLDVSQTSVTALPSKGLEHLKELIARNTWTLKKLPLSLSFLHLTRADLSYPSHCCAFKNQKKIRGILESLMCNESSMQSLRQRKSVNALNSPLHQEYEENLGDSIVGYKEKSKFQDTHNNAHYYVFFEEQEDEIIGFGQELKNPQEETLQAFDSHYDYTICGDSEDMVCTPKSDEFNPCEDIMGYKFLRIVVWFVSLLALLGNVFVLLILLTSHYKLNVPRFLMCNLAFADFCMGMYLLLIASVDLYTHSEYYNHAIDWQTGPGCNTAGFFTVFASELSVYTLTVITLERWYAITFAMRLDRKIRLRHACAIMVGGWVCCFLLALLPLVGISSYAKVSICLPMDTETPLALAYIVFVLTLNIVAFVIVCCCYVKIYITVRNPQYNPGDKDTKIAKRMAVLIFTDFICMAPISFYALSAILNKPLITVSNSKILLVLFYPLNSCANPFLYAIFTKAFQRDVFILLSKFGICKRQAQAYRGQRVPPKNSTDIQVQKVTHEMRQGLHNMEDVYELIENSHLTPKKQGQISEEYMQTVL
Chain of Nuclear receptor subfamily 1 group I member 3 (Homo sapiens) (Q14994 whole entry, looked up): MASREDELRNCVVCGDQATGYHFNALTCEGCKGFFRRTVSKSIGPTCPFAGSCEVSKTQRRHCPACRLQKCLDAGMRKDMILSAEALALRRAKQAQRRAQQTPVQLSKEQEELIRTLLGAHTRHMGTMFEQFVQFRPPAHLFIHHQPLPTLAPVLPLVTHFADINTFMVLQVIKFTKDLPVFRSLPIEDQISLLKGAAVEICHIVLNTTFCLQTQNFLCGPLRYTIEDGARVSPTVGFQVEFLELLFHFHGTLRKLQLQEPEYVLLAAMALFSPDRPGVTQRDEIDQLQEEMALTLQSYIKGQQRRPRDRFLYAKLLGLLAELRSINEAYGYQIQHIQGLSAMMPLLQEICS

As to `COC(=O)N[C@H](C(=O)N[C@@H](Cc1ccccc1)[C@@H](O)CN(Cc1ccc(-c2ccccn2)cc1)NC(=O)[C@@H](NC(=O)OC)C(C)(C)C)C(C)(C)C`, the Potency entry in [1], in experiment [2], in experiment [3], in [4], in experiment [5] and in experiment [6] was “inactive” in each case. The Potency result in experiment [7], in experiment [9], in experiment [10], in [11], in experiment [12] and in experiment [13] was “inactive” throughout. Also, the call in experiment [8] was inactive.

In the case of `CN1CCN(c2c(F)cc3c(=O)c(C(=O)O)cn(CCF)c3c2F)CC1`, the Potency entry in experiment [1], in experiment [2], in experiment [3], in experiment [5], in [6] and in experiment [7] was “inactive” each time. In addition, the Potency result in experiment [14], in experiment [10], in experiment [11], in [12] and in [15] was “inactive” throughout. Besides, the result in experiment [8] was inactive.

For `COc1ccccc1N1CCN(CCCNc2cc(=O)n(C)c(=O)n2C)CC1`, the Potency result in experiment [1], in experiment [2], in experiment [3], in experiment [5], in experiment [16] and in [17] was “inactive” each time. The Potency result in [6], in experiment [14], in experiment [9], in experiment [18], in experiment [10] and in experiment [11] was “inactive” throughout. The Potency entry in experiment [12], in [15] and in [13] was “inactive” each time. Also, the activity change, positive = activation in [19] was 3.63% [at 42.5 µM].

Consider `CCOC(=O)c1ccccc1O`, for which the Potency result in experiment [1], in experiment [2], in experiment [3], in experiment [5], in experiment [16] and in [17] was “inactive” throughout. Further, the Potency entry in experiment [6], in [7], in experiment [14], in experiment [9], in [18] and in [10] was “inactive” in each case. In addition, the Potency entry in experiment [11], in [15] and in experiment [13] was “inactive” throughout. Besides, the call in experiment [8] was inactive. Further, the activity change, positive = activation in experiment [19] was 1.87% [at 42.5 µM].

With `COc1cc(C)ccc1C(C)C`, the Potency result in experiment [1], in experiment [2], in experiment [3], in experiment [5], in [16] and in experiment [17] was “inactive” each time. The Potency entry in experiment [6], in experiment [9], in [18], in experiment [10], in [11] and in experiment [12] was “inactive” each time. The Potency entry in [15] and in experiment [13] was “inactive” each time. In addition, in [8], the molecule was classed as inactive. Further, in experiment [19], the activity change, positive = activation is -0.104%.

For `O=C1C=CC(=O)O1`, the Potency entry in [1], in experiment [2], in experiment [3], in experiment [5], in [16] and in [17] was “inactive” each time. The Potency entry in experiment [6], in experiment [14], in [9], in experiment [18], in experiment [10] and in experiment [11] was “inactive” each time. Besides, the Potency entry in experiment [12], in experiment [15] and in [13] was “inactive” throughout. Also, the molecule was classed as inactive in [8]. The activity change, positive = activation in [19] was 7.02%.

Consider `C[C@]12CCC(=O)C=C1CC[C@@H]1[C@@H]2CC[C@@]2(C)[C@H]1CC[C@]2(O)C(=O)CO`, for which the Potency entry in experiment [1], in experiment [2], in [3], in experiment [5], in experiment [16] and in experiment [17] was “inactive” each time. Moreover, the Potency entry in experiment [6], in [14], in experiment [9], in [10], in experiment [11] and in experiment [15] was “inactive” each time. In addition, the Potency entry in experiment [13] is “inactive”. The activity change, positive = activation in experiment [19] is -16% [at 42.5 µM].

On to `CCOc1ccc2nc(N)sc2c1`, for which the Potency was 19.9 µM (active) in [1] and 27.1 µM (active) in [17]. In addition, the Potency entry in experiment [2], in experiment [3], in experiment [5], in experiment [16], in experiment [6] and in experiment [7] was “inactive” throughout. In addition, the Potency entry in [18], in [10], in experiment [12], in experiment [15] and in experiment [13] was “inactive” in each case. For the same molecule, the outcome in experiment [8] was inactive. The activity change, positive = activation in experiment [19] is 78% (active).
